Measurements from PubChem BioAssay AID1159580 (chemical genetic matrix, 2015).
Out of some 5,500 compounds screened, about 2,000 (36%) were called active. Another 18% or so got no clear call; they are omitted. Rule as the data show it: active = normalized growth mostly below about 0.91 (no sharp cut-off); inconclusive = no clear call, values can overlap the other calls; inactive = mostly above about 0.92. The list shows a part of the results.

Assay: chemical genetic growth profiling, strain panel (AID 1159580);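 also: tested at 20 µM; growth read once vehicle control cultures reached saturation at 30 °C; 1 = growth at the plate median or of vehicle wells; lower values mean less growth of the strain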
Conditions: S. cerevisiae deletion strains, growth OD

Measured: normalized growth

NC(N)=NN=Cc1c(Cl)cccc1Cl
inactive: locus YAL040C, strain CLN3, hits give low values 0.994 | locus YCL061C, strain MRC1 (second series), hits give low values 0.999 | locus YDR363W, strain ESC2, hits give low values 1.01 | locus YER002W, strain NOP16, hits give low values 1.01 | locus YJR075W, strain HOC1, hits give low values 1.01 | locus YMR263W, strain SAP30, hits give low values 1 | locus YMR307W, strain GAS1, hits give low values 1.01 | locus YNL153C, strain GIM3, hits give low values 0.999 | locus YNL175C, strain NOP13, hits give low values 1.02 | locus YNL197C, strain WHI3, hits give low values 1 | locus YNL224C, strain SQS1, hits give low values 1.01 | locus YOR083W, strain WHI5 (second series), hits give low values 1.01
